The values below come from ChEMBL document CHEMBL3988442, “University of Dundee, Small-Polar-MMV Screening Library” (2021).

Holding throughout (design): scale not given: direction of the effect not stated beside the values
Assay [1] deals with Protein translocase subunit SecA (Escherichia coli (strain K12)) (UniProt P10408). The assay can be described thus: Assay to Identify E. coli SecA ATPase Inhibitors. Format: functional. Particulars: 30 µM.
In assay [2] the target is T1, Ubiquitin-activating enzyme e1, putative (Leishmania donovani (strain BPK282A1)) (UniProt E9BSI1).
T1 sequence (whole entry): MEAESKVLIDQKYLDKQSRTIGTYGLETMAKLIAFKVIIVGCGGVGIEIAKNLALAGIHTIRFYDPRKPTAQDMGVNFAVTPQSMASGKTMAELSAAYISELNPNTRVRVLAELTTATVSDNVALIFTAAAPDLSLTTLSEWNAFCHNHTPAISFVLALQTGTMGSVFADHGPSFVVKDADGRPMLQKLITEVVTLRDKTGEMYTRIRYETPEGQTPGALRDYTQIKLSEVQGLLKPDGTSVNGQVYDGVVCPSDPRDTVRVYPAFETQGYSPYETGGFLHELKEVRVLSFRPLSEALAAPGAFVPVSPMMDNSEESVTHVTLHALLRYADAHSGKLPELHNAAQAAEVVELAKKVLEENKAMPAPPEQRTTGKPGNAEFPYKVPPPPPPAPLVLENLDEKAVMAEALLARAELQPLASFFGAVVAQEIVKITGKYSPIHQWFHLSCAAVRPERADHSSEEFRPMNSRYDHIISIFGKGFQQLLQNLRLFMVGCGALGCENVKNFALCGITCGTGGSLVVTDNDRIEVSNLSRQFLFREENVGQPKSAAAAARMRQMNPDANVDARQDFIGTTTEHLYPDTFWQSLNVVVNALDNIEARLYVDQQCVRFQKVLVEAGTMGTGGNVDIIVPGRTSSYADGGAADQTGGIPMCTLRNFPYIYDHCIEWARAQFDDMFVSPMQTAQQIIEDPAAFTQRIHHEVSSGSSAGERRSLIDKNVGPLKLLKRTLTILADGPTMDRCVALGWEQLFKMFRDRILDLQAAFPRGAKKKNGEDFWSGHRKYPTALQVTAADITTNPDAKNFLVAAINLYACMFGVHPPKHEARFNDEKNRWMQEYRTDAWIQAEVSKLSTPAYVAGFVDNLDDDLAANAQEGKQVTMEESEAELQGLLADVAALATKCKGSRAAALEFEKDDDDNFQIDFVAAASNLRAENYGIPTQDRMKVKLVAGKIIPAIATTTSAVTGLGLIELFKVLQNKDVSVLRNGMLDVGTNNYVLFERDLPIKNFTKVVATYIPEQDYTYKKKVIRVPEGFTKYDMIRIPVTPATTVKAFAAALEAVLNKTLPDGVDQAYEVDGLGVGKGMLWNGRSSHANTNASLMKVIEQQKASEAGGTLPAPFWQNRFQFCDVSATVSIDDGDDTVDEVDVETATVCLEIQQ
The assay can be described thus: Leishmania donovani Ubiquitin Activating Enzyme (LdE1). Type of assay: functional. The settings on record: 30 µM.

The target in assay [3] is AMP-activated protein kinase, AMPK (Homo sapiens) (UniProt P54646+O43741+P54619+Q9UGJ0+Q9Y478+Q13131+Q9UGI9). The assay can be described thus: AMP-dependent Kinase enzyme assay. An in vitro enzyme assay that detects ADP turnover that is directly proportional to AMPK activity. This uses naive AMPK that is activated during the assay with MK-8722. Format: functional. Particulars: 30 µM.

Assay [4] has as its target Sialic acid-binding Ig-like lectin 9 (Homo sapiens) (UniProt Q9Y336). The assay can be described thus: Hs-Siglec9 ALPHAscreen SOP 20170721. The settings on record: 10 µM.
The test system of the next assay is Trypanosoma cruzi. The assay is described as follows: Trypanosoma cruzi phosphomannomutase and mannose-1-phosphate guanylyltransferase assay. Format: functional. The settings on record: 10 µM.
Assay [5] deals with T2, Arginase-2, mitochondrial (Homo sapiens) (UniProt P78540).
T2 sequence (whole entry): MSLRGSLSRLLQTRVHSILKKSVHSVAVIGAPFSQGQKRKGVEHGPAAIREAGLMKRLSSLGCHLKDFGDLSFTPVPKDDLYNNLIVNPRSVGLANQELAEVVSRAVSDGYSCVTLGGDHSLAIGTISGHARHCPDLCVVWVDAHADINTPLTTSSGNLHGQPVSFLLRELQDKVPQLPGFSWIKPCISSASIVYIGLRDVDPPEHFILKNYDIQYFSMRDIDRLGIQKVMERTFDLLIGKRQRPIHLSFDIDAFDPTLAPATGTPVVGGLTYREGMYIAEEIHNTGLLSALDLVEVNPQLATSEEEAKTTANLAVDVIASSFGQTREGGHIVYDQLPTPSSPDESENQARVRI
The assay can be described thus: in vitro enzyme assay to detect the production of urea directly proportional to the activity of Arginase II. Further: in the data most compounds retested in dose-response had high values. Format: functional. Particulars: 33.3 µM.

Assay [6] deals with T3, Proteasome subunit beta (Trypanosoma cruzi) (UniProt O96673).
T3 sequence (whole entry): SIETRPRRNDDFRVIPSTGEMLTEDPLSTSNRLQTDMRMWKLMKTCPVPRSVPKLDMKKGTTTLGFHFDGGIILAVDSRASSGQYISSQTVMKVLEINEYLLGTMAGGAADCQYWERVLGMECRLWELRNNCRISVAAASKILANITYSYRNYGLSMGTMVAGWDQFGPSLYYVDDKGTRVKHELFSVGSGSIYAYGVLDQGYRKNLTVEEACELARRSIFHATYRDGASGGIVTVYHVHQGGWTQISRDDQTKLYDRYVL
The assay can be described thus: Trypanosoma cruzi proteasome chymotrypsin-like activity (TcProtChymo) assay. Further: in the data most compounds retested in dose-response had high values. Particulars: 9.37 µM. Type of assay: functional.

The species entered for the next assay is Homo sapiens. The assay can be described thus: To identify inhibition of the IFN signalling (Jak-Stat) pathway via expression of an eGFP reporter gene under the control of an IFN-stimulated response element (ISRE) containing MxA promoter. Type of assay: functional. The settings on record: 30 µM. A general note: Reporter assays use an easily measured gene product as a stand-in for the process of interest.

Assay [7] deals with T4, Tyrosyl-tRNA synthetase, putative (Trypanosoma cruzi (strain CL Brener)) (UniProt Q4DSP6).
T4 sequence (whole entry): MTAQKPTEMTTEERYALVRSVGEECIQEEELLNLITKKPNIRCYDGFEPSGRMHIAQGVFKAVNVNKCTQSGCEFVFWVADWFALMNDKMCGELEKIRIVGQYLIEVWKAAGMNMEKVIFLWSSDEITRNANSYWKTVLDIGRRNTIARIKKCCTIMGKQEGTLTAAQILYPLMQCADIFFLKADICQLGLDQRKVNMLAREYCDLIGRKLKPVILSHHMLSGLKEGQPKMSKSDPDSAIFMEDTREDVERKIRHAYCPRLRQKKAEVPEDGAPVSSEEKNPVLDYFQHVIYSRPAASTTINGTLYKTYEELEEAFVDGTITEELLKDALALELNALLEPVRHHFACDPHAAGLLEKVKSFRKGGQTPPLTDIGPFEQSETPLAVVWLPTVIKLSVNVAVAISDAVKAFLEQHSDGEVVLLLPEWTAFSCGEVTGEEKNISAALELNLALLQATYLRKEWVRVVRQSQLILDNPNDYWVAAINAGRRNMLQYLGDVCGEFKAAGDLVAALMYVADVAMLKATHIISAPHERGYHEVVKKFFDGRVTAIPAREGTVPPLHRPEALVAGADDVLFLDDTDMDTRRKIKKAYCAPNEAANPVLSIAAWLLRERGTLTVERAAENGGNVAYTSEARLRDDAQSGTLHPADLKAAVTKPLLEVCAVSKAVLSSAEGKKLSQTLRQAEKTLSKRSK
The assay is described as follows: Trypanosoma cruzi tyrosyl tRNA synthetase (TcYRS) _High Tyrosine SOP. Further: in the data most compounds retested in dose-response had high values. Type of assay: functional. Particulars: 30 µM.

The target in assay [8] is T4, Tyrosyl-tRNA synthetase, putative (Trypanosoma cruzi (strain CL Brener)). The assay can be described thus: Trypanosoma cruzi tyrosyl tRNA synthetase (TcYRS) SOP. Type of assay: functional. The settings on record: 30 µM.
Assay [9] concerns the target Chromo domain-containing protein 1 (Saccharomyces cerevisiae (strain ATCC 204508 / S288c) (Baker's yeast)) (UniProt P32657). The assay can be described thus: ScCHD-1 Enzyme Inhibition Assay. Further: in the data most compounds retested in dose-response had high values. Format: functional. The settings on record: 30 µM.

For some of these results: Entries with a potency or affinity are not part of this list.

Sequence of Protein translocase subunit SecA (Escherichia coli (strain K12)) (P10408 whole entry): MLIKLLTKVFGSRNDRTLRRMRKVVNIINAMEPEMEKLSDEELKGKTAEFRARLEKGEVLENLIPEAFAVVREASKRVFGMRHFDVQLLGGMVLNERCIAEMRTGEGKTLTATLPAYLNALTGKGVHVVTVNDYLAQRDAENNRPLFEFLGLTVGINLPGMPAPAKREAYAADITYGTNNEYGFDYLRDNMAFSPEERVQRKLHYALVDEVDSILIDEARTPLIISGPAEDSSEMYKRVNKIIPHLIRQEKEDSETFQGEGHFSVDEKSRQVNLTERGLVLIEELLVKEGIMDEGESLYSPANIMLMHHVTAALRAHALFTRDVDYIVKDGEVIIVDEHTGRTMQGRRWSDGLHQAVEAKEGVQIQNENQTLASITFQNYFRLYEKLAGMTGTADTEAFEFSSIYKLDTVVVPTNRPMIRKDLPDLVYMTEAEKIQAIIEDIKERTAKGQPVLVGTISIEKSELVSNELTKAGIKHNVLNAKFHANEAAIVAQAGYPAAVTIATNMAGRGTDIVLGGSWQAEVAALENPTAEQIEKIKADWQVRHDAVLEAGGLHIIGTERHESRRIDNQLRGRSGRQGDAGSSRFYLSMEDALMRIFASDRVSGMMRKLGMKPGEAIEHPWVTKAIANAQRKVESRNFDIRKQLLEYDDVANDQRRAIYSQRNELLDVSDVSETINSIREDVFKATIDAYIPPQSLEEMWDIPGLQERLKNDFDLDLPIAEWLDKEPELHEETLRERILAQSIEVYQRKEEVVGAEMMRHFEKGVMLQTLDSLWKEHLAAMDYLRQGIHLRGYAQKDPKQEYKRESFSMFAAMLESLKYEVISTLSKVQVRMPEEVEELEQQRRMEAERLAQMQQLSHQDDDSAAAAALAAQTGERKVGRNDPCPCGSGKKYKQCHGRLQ
Sequence of Chromo domain-containing protein 1 (Saccharomyces cerevisiae (strain ATCC 204508 / S288c) (Baker's yeast)) (P32657 whole entry, the tested form may be a part): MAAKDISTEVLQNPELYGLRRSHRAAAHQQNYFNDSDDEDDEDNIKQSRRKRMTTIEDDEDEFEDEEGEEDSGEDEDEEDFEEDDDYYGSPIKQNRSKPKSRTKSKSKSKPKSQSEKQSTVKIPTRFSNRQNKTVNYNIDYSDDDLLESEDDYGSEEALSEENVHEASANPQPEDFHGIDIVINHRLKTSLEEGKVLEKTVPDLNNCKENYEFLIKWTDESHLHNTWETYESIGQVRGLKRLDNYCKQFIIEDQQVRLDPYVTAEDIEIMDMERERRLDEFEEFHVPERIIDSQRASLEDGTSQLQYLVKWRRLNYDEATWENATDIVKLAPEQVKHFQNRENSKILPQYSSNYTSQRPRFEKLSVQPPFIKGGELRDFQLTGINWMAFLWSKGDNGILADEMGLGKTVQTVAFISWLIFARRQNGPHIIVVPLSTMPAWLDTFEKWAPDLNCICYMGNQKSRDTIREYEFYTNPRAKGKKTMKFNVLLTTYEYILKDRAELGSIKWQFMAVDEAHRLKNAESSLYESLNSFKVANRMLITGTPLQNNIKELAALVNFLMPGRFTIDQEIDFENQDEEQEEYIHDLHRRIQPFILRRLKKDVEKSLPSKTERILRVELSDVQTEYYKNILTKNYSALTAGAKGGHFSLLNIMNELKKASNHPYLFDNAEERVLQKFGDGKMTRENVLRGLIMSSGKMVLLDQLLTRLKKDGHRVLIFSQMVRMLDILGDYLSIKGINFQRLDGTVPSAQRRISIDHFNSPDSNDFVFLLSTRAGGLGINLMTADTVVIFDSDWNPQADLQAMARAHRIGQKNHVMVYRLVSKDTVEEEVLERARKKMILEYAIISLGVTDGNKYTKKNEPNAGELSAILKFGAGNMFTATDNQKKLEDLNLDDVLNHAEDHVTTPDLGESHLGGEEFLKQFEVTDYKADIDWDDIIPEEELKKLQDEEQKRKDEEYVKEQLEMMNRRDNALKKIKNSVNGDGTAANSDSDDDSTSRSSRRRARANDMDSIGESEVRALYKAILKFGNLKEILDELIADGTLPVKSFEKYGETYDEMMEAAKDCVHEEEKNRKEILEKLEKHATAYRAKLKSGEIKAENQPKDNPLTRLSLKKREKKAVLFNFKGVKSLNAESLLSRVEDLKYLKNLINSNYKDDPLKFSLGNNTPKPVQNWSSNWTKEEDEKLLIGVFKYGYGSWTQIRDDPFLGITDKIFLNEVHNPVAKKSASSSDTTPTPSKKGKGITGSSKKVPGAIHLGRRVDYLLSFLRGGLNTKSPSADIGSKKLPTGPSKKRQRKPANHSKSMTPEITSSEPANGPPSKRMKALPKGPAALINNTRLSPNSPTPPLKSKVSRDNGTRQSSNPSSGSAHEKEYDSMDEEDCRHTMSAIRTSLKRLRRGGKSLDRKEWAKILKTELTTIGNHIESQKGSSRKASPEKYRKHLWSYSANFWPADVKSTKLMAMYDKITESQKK
Sequence of Sialic acid-binding Ig-like lectin 9 (Homo sapiens) (Q9Y336 whole entry): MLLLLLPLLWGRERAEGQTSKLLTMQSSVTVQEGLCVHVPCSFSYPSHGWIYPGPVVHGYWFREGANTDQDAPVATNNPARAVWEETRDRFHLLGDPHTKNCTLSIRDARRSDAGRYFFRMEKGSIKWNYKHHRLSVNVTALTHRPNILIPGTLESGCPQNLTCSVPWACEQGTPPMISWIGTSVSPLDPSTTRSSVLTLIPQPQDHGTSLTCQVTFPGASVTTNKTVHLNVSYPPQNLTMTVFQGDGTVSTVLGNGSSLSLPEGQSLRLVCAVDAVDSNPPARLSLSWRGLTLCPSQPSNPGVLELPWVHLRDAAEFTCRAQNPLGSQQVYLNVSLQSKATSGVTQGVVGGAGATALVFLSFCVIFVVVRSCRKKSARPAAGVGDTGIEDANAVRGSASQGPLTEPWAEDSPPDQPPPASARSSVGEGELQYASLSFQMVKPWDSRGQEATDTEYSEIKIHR

Regarding `CNS(=O)(=O)CCCN1CCCC1c1cc(C)on1` (stereo not drawn), the Percent Effect in assay [1] was -2.37%; in [2], 0%; in [3], 1.65%; in assay [4], -3.19%; with Trypanosoma cruzi it was -3.68%; in [5] it was -1.52%. Besides, the Percent Effect in assay [6] is 4.5%; in the assay filed under Homo sapiens, 13.8%; in assay [7], 0.493%; in [8], -3.8%; in assay [9], 0.192%.

For the molecule `Cc1cccc(Nc2nccnc2C2CCCN2CC(=O)N(C)C)n1` (stereo not drawn), the Percent Effect in assay [1] was -5.74%; in assay [2], 8%; in [3], -0.423%; in assay [4], 3.06%; in the assay with Trypanosoma cruzi, 5.32%; in assay [5] it was -3.5%. Also, the Percent Effect in assay [6] is -3.08%; in the assay filed under Homo sapiens, 1.25%; in assay [7] it was 4.25%; in [8] it was 6.41%; in [9] it was 3.88%.

`Cc1cccc(CNCc2c(C)nn(C)c2N2CCOCC2)n1`: the Percent Effect in [1] is 0.786%; in assay [2], 8.22%; in assay [3] it was 4.7%; in assay [4], 2.65%; in the assay on Trypanosoma cruzi, 5.09%; in assay [5] it was 13.2%. Moreover, the Percent Effect was 19.3% in [6]; -6.96% in the assay listed under Homo sapiens; 8.6% in [7]; 15% in assay [8]; -6.04% in assay [9].

On to `CC(C)Cc1cc(C(=O)NCc2nnc[nH]2)[nH]n1`, for which the Percent Effect in assay [1] is -3.85%; in [2] it was 7.89%; in assay [3], 11.2%; in assay [4], 7.63%; with Trypanosoma cruzi, -3.02%; in assay [5], -4.73%. The Percent Effect in [6] was 13.1%; in the assay filed under Homo sapiens, -0.467%; in assay [7], 1.06%; in assay [8], -2.6%; in assay [9], -1.14%.

In the case of `COc1ccc(-c2noc(CNC(C)Cn3cccn3)n2)c(OC)c1` (stereo not drawn), the Percent Effect in [1] is -5.86%; in [2], 31.6%; in assay [3], -3.12%; in [4] it was -7.44%; in the assay on Trypanosoma cruzi, 2.15%; in assay [5] it was -2.52%. The Percent Effect in assay [6] is 9.9%; in the assay filed under Homo sapiens, 17.3%; in assay [7], 5.42%; in assay [8] it was 25.9%; in [9], -11.8%.

With `CC(C)N(C)CCCNC(=O)c1cnc(-c2ccccc2)nc1`, the Percent Effect was -6.93% in [1]; 21.6% in assay [2]; 1.03% in [3]; 23.6% in assay [4]; 6.75% in the assay on Trypanosoma cruzi; 7.2% in [5]. The Percent Effect is 8.67% in assay [6]; -4.42% in the assay listed under Homo sapiens; 4.3% in assay [7]; 18.5% in assay [8]; -10.6% in assay [9].

Turning to `COc1cccc(CNC(=O)N2CCN(Cc3cc(C)on3)CC2)c1`, the Percent Effect is -1.41% in assay [1]; 15.2% in [2]; -1.11% in assay [3]; -7.32% in [4]; -6.33% with Trypanosoma cruzi; 0.38% in [5]. The Percent Effect in assay [6] was 1.39%; in the assay filed under Homo sapiens it was 25.8%; in assay [7], 5.42%; in assay [8], 11.4%; in [9] it was -5.16%.

In the case of `CCn1nc(C(=O)N2CCCC(n3cncn3)C2)ccc1=O` (stereo not drawn), the Percent Effect was -3.67% in assay [1]; 5.2% in assay [2]; 7.01% in [3]; 5.16% in assay [4]; 6.76% with Trypanosoma cruzi; 2.74% in [5]. Further, the Percent Effect in assay [6] was 9.78%; in the assay filed under Homo sapiens, -15.3%; in [7], 0.952%; in assay [8], 11.8%; in assay [9], -10.3%.
